Experimental data from PubChem BioAssay (EPA / NIEHS).
Calls of active or inactive are those of the source. How the source made its calls: active means hit-call score of the fitted dose curve at least 0.9, where 1 is the maximum; inactive means score below 0.9.

Read-out: Glutamate-cysteine ligase catalytic (GCLC), GCLC (gene 2729)
Assay: LTEA_HepaRG_GCLC: Life Technologies and Expression Analysis (LTEA) Assay for Glutamate-cysteine ligase catalytic (GCLC) using HepaRG (AID 2283498)
Conditions: mRNA level, 48 h; actives raise or lower the signal
Method: LTEA_HepaRG is a cell based, multiplexed-readout assay that uses HepaRG, a human liver cell line, with measurements taken at 48 hours after chemical dosing on a 96-well plate.LTEA_HepaRG_GCLC is one of 102 assay component(s) measured in the LTEA HepaRG cell culture assay. It is a marker of Oxidative Stress.Data from the assay component LTEA_HepaRG_GCLC was analyzed into 1 endpoint. This assay endpoint, LTEA_HepaRG_GCLC, was analyzed with bidirectional fitting relative to DMSO as the negative control and baseline of activity. Using a type of inducible reporter, measures of mRNA induction for gain or loss-of-signal activity can be used to understand regulation of transcription factor activity. To generalize the intended target to other relatable targets, this assay endpoint is annotated to the ligase intended target family, where the subfamily is C-N ligase.
A total of 1060 chemcials from the ToxCast library were tested in eight-point concentration-response experiments. Cell culture and cytotoxicity assays were conducted at Thermo Fisher Scientific's Custom Services facility (Madison, WI). A single lot of human HepaRG cells (Thermo Fisher Scientific, Frederick, MD) was used for the cell culture experiments. 96-well format collagen type I coated plates of human HepaRG cells were prepared using established methods. Briefly, cryopreserved HepaRG cells were thawed, plated at a density of approximately 100,000 cells/well in HepaRG Thaw, Plate, and General Purpose media (HPRG770, Thermo Fisher Scientific), and incubated for 48 hours. 0.5% DMSO was selected as vehicle control to balance the requisite need of DMSO in HepaRG cultures to maintain differentiation (for example, baseline metabolism, proportions of hepatocytes vs. cholangiocytes), while enabling further hepatic receptor pathway activation (for example, PXR and CAR) in response to chemical exposure. 48 hours after plating, the culture medium was replaced with HepaRG Serum-Free Incudtion Media. Cells were exposed to each test chemical in duplicate and maintained in CO2 incubators for another 48 hours. Chemical plates were thawed to room temperature and 200x concentrations of treatment groups were prepared. 8-point conentration-reponse curves were made with the highest exposure at 100 uM, followed by half-log dilutions, all in 0.5% DMSO. Each test plate contained variouse controls, induction positive controls (1mM phenobarbital), cytotoxicity positive controls ([…] aflatoxin B1), vehicle controls (0.5% DMSO), and total lysis controls (0.5% DMSO). Cell morphology images were taken using an Essen IncuCyte FLR automated microscope, with six 96-well plates imaged in about 24 minutes. Images were captured and exported and JPEG files. Spent culture media was transfered to black-well plates for the LDH assay, and remaining media was sorted at -80 C for later use. Cells were treated with RLT buffer and frozen until shipped for gene expression analysis. Total RNA was isolated from the cell suspension in 75 uL of Buffer RLT (Qiagen, Germantown, MD 20874) by Quintiles/Expression Analysis (Durham, NC) using a custom isolation procedure. Total RNA from each plate well was transferred to a preamplification plate. Fluidigm's 96.96 Dynamic ArrayTM (Fluidigm, Amsterdam, the Netherlands) technology was used for gene expression analyses by quantitative reverse transcription polymerase chain reaction (qRT-PCR, performed by Quintiles/Expression Analysis, Durham, NC)89. Standard TaqManTM Assays (Applied Biosystems/ThermoFisher Scientific, Foster City, CA) were used to assess the expression of 93 genes selected based on their selectivity and sensitivity to important hepatic receptors known to be modulated by environmental chemicals; importance in human hepatocyte functionality; and hepatotoxicity. […]

Row | SMILES | outcome | AC50
1 | N#CN | inactive | 
2 | COP(=S)(OC)Oc1ccc([N+](=O)[O-])cc1 | inactive | 
3 | O=[N+]([O-])c1c(Cl)c(Cl)c(Cl)c(Cl)c1Cl | inactive | 
4 | CC(C)N(C(=O)COc1nnc(C(F)(F)F)s1)c1ccc(F)cc1 | inactive | 
5 | O=C(O)CCCOc1ccc(Cl)cc1Cl | inactive | 
6 | O=S1OCC2C(CO1)C1(Cl)C(Cl)=C(Cl)C2(Cl)C1(Cl)Cl (stereo not given) | inactive | 
7 | CC[C@H](C)[C@H]1O[C@]2(C=C[C@@H]1C)C[C@@H]1C[C@@H](C/C=C(\C)[C@@H](O[C@H]3C[C@H](OC)[C@@H](O[C@H]4C[C@H](OC)[C@@H](O)[C@H](C)O4)[C@H](C)O3)[C@@H](C)/C=C/C=C3\CO[C@@H]4[C@H](O)C(C)=C[C@@H](C(=O)O1)[C@]34O)O2 (tested in a mixture with another compound) |  | 7.09 µM (active)
8 | COc1nn(CSP(=S)(OC)OC)c(=O)s1 | inactive | 
9 | O=C(NC(=O)c1c(F)cccc1F)Nc1ccc(OC(F)(F)C(F)OC(F)(F)F)c(Cl)c1 (stereo not given) | inactive | 
10 | CNC(=O)Oc1cccc(N=CN(C)C)c1 | inactive | 
11 | O=C(O)COc1ccc(Cl)cc1Cl | inactive | 
12 | CCCN(CCC)c1c([N+](=O)[O-])cc(C(F)(F)F)cc1[N+](=O)[O-] | inactive | 
13 | C#CCN1C(=O)COc2cc(F)c(N3C(=O)C4=C(CCCC4)C3=O)cc21 | inactive | 
14 | OCCOc1ccccc1 | inactive | 
15 | O=C(O)C(F)(F)C(F)(F)C(F)(F)C(F)(F)C(F)(F)C(F)(F)C(F)(F)F | inactive | 
16 | C[C@H]1[C@H](c2ccc(Cl)cc2)SC(=O)N1C(=O)NC1CCCCC1 |  | 67.4 µM (active)
17 | N#Cc1c(Cl)c(Cl)c(Cl)c(C#N)c1Cl | inactive | 
18 | CNC(=O)/C=C(\C)OP(=O)(OC)OC | inactive | 
19 | CNC(=O)CSP(=S)(OC)OC | inactive | 
20 | CCc1ccc(C(=O)NN(C(=O)c2cc(C)cc(C)c2)C(C)(C)C)cc1 | inactive | 

Row | SMILES | outcome | AC50
21 | CCC(C)(NC(=O)c1cc(Cl)c(C)c(Cl)c1)C(=O)CCl (stereo not given) | inactive | 
22 | CC1(C)C(C=C(Cl)Cl)C1C(=O)OC(C#N)c1ccc(F)c(Oc2ccccc2)c1 (stereo not given) | inactive | 
23 | Cc1[nH]c(=O)n(C(C)(C)C)c(=O)c1Cl | inactive | 
24 | CCOCN(C(=O)CCl)c1c(C)cccc1CC | inactive | 
25 | COP(=O)(OC)OC=C(Cl)Cl | inactive | 
26 | O=C1c2ccccc2C(=O)N1SC(Cl)(Cl)Cl | inactive | 
27 | CCC(C)Nc1c([N+](=O)[O-])cc(C(C)(C)C)cc1[N+](=O)[O-] (stereo not given) | inactive | 
28 | CN1CSC(=S)N(C)C1 | inactive | 
29 | COP(=S)(OC)Oc1ccc(SC)c(C)c1 | inactive | 
30 | CCN(CC)C(=O)SCc1ccc(Cl)cc1 | inactive | 
31 | O=S(=O)(O)C(F)(F)C(F)(F)C(F)(F)C(F)(F)C(F)(F)C(F)(F)C(F)(F)C(F)(F)F | inactive | 
32 | CNC(=O)Oc1ccccc1OC(C)C | inactive | 
33 | CCOC1Oc2ccc(OS(C)(=O)=O)cc2C1(C)C (stereo not given) | inactive | 
34 | CC1(c2ccc(Oc3ccccc3)cc2)OC(=O)N(Nc2ccccc2)C1=O (stereo not given) | inactive | 
35 | CC(C)(C)C(O)/C(=C\c1ccc(Cl)cc1Cl)n1cncn1 (stereo not given) |  | 81.5 µM (active)
36 | CC(C)OC(=O)Nc1cccc(Cl)c1 | inactive | 
37 | O=[N+]([O-])/N=C1\NCCN1Cc1ccc(Cl)nc1 |  | 24.6 µM (active)
38 | Oc1cc(Cl)ccc1Oc1ccc(Cl)cc1Cl | inactive | 
39 | ClC1C(Cl)C(Cl)C(Cl)C(Cl)C1Cl (stereo not given) | inactive | 
40 | CCC(C)(C)C(=O)OC1=C(c2ccc(Cl)cc2Cl)C(=O)OC12CCCCC2 | inactive | 
